# In PubChem BioAssay:
# Calls of active or inactive are those of the source.
# Legend:
# [1] = binders of probe aFSTL3 on microarray, primary screen, stem cell growth factor project, biochemical, small-molecule microarray, fluorescence 635/667 (AID 1064); conditions: higher = more signal;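 note: measures binding of the biotinylated anti-FSTL3 antibody to printed compounds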
# [2] = binders from COS7 lysate, DM2A8 probe, primary screen, torsin A project, cell lysate, small-molecule microarray, fluorescence 635/667 (AID 1065); conditions: higher = more signal, COS7 lysate expressing mutant human TOR1A
# [3] = binders of probe aFGF2 on microarray, primary screen, stem cell growth factor project, biochemical, small-molecule microarray, fluorescence 635/667 (AID 1067); conditions: higher = more signal;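 note: measures binding of biotinylated aFGF2 protein to printed compounds on slides; z-score merges feature fluorescence and signal-to-noise across triplicate slides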
# [4] = binders of probe aFGF10 on microarray, primary screen, stem cell growth factor project, biochemical, small-molecule microarray, fluorescence 635/667 (AID 1071); conditions: higher = more signal;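 note: score merges 667 nm spot intensity and signal to noise from triplicate slides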
# [5] = target: Neurogenic locus notch homolog protein 2 (Homo sapiens) (UniProt Q04721); assay: Notch2 binders on small-molecule microarrays, primary screen, biochemical, small-molecule microarray, 635 nm fluorescence, stem cell growth factors (AID 1073); conditions: Notch2 binding, higher = more signal
# [6] = target: Pro-neuregulin-1, membrane-bound isoform (Homo sapiens) (UniProt Q02297); assay: NRG1 binders on small-molecule microarrays, primary screen, psychiatric disease protein project, biochemical, small-molecule microarray, fluorescence 635/667 (AID 1075); conditions: NRG1 binding, 635 nm fluorescence, higher = more signal;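 note: score combines 667 nm spot fluorescence with signal to noise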
# [7] = system: Neuregulin-1 EGF-like domain; assay: binders of neuregulin-1 EGF-like domain, primary screen, biochemical, small-molecule microarray, 635 nm fluorescence (AID 1081); conditions: small-molecule microarray binding, higher = more signal;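 note: binding of the protein to compounds printed on small-molecule microarray slides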
# [8] = FRG1 promoter luciferase signal modulators, primary screen, FRG1 inhibition for FSHD, cell-based, C2C12 myotubes, firefly/Renilla luciferase, luminescence (AID 1084); conditions: higher = more signal, called active from +8 up or from −8 down
# [9] = binders of probe aFST on microarray, primary screen, stem cell growth factor project, biochemical, small-molecule microarray, fluorescence 635/667 (AID 1086); conditions: higher = more signal;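 note: score merges 667 nm fluorescence with signal-to-noise of each printed compound spot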
# [10] = binders of probe aHhip on microarray, primary screen, stem cell growth factor project, biochemical, small-molecule microarray, fluorescence 635/667 (AID 1087); conditions: higher = more signal;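 note: score merges spot fluorescence at 667nm with spot signal to noise ratio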
# Chain of Neurogenic locus notch homolog protein 2 (Homo sapiens) (Q04721 whole entry, looked up, canonical isoform): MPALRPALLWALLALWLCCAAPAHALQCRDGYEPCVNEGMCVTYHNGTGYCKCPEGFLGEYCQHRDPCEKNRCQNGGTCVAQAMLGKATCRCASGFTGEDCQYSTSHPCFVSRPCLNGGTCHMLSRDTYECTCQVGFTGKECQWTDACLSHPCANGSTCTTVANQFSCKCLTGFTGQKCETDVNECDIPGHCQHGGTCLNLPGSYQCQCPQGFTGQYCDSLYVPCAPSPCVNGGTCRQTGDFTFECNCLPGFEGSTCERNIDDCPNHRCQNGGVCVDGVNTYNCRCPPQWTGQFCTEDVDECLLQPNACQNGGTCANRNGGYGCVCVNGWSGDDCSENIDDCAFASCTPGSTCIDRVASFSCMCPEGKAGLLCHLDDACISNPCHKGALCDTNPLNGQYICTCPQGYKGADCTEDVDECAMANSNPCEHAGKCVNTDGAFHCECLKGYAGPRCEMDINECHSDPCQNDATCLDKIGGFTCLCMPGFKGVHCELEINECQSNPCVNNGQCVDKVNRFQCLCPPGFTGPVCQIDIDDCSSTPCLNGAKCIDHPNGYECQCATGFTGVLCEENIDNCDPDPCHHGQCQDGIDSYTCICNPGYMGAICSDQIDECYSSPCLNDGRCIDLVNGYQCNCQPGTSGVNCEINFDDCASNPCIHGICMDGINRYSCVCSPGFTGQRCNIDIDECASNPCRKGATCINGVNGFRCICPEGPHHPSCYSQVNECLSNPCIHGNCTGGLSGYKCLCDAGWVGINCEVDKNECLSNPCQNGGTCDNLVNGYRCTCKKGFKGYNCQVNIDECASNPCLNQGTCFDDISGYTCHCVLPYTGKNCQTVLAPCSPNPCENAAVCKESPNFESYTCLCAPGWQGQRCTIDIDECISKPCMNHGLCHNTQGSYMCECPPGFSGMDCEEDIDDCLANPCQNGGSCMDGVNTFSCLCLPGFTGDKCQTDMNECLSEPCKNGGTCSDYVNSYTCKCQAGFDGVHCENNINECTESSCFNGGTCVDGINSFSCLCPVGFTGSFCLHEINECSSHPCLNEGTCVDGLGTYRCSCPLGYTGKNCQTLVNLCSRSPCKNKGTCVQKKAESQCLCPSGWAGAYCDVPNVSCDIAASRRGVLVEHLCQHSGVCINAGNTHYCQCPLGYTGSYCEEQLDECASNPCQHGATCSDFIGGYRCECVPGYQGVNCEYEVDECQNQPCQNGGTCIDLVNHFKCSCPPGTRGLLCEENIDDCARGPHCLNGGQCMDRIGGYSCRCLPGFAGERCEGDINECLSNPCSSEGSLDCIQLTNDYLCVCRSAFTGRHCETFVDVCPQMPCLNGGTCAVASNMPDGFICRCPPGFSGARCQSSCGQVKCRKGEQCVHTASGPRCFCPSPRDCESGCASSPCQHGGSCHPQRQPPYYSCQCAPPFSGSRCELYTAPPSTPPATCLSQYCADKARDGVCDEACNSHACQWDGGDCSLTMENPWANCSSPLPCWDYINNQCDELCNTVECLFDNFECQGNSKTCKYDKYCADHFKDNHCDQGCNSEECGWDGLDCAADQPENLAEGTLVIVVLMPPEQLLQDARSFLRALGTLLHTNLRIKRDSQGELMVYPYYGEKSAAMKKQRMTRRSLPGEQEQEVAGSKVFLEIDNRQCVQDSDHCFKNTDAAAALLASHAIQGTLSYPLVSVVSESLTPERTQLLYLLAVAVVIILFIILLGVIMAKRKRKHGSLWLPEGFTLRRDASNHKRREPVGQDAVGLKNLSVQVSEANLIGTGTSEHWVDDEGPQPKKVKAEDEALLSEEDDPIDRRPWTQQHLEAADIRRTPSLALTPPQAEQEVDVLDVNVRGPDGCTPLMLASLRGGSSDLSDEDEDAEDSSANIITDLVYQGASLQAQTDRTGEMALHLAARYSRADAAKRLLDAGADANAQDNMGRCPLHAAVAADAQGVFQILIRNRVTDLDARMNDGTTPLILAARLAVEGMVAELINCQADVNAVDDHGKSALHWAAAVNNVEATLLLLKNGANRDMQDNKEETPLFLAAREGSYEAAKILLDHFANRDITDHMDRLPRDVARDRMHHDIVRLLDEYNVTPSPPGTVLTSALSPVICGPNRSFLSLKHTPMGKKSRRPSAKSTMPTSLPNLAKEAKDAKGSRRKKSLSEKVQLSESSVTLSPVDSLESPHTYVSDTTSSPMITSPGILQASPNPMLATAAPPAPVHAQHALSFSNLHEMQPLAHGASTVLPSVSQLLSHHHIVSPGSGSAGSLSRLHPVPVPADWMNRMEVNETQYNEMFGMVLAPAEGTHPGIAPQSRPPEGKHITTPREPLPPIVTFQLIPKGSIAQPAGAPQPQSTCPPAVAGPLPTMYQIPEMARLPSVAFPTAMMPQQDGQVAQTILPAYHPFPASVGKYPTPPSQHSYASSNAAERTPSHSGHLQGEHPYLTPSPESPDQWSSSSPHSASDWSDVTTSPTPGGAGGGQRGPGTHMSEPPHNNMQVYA
# Chain of Pro-neuregulin-1, membrane-bound isoform (Homo sapiens) (Q02297 whole entry, looked up, the tested form may be a part, canonical isoform): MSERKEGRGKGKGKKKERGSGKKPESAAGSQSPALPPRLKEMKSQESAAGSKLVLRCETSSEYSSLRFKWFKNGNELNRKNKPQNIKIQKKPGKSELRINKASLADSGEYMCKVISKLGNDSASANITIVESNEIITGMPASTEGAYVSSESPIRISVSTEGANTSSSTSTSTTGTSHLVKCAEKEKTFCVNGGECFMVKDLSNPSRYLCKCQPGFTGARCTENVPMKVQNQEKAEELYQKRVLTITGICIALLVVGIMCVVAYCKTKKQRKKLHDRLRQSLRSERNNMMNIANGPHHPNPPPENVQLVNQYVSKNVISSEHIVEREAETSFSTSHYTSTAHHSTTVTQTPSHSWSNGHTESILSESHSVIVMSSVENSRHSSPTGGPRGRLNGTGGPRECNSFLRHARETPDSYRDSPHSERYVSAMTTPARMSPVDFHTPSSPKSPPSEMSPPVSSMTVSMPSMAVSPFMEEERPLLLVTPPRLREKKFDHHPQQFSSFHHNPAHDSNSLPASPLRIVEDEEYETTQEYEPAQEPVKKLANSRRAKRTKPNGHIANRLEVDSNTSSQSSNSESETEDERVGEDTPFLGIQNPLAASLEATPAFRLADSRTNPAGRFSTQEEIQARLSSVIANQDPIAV
SMILES,composite z-score [1],composite z-score [2],composite z-score [3],composite z-score [4],composite z-score [5],composite z-score [6],composite z-score [7],z-score [8],composite z-score [9],composite z-score [10]
O=C1C[C@@H](O)[C@@H](O)[C@@H]2[C@@H]3C(=O)N(c4ccc(F)cc4F)C(=O)[C@@H]3CC[C@@H]12,-0.416,0.267,-0.122,0.315,0.627,0.0489,0.823,0.25 (inactive),0.153,0.144
COC(=O)CC=C[C@@H](C)[C@@H](C=NO[C@H](C)c1cn([C@@H]2COC[C@H]2O)nn1)OC,-0.276,0.563,-0.0914,0.37,0.268,-0.482,0.951,-0.954 (inactive),0.0889,0.0024
Cc1ccc(S[C@]2(C(=O)NCC(F)(F)F)CC(=O)N(Cc3ccccc3Cl)[C@@H]2c2ccc(CO)cc2I)cc1,0.647,-0.193,-0.122,0.494,-1.23,2.01,1.21,-1.13 (inactive),-0.611,-0.284
C=CCNC(=O)[C@H]1[C@@H]2C(=O)O[C@@H](c3ccccc3)[C@@H](c3ccccc3)N2[C@@H](c2ccc(O)cc2)[C@]12C(=O)N(C(=O)OCCOC)c1ccc(C#CC3=CCCCC3)cc12,0.484,1.24,0.008,0.72,1.05,2.03,1.06,-0.829 (inactive),2.01,1.75
CC(=O)OC[C@H]1O[C@H](CCON=C(C)CCC(=O)OC[C@H]2O[C@H](C#Cc3ccccc3)C=C[C@@H]2Oc2ccc(C)cc2)C=C[C@@H]1OC(C)=O,-0.41,0.703,-0.12,0.479,-0.126,0.0383,0.359,0.718 (inactive),0.265,-0.132
C[C@H]1Cc2c(-c3ccccc3)nc3c(c2CO1)CN(CCOc1ccccc1)CC3,-0.635,0.568,-0.113,0.739,1.41,0.135,0.991,0.53 (inactive),0.307,-0.0708
CO[C@@H]1COC(=O)CC=C[C@@H](C)[C@@H]2C=C[C@H](O)[C@@H](COC(=O)CCC[C@H]1C)O2,-0.29,1.11,-0.146,-0.14,-0.117,-0.582,-0.167,-0.414 (inactive),0.246,-0.261
CCN1C(=O)[C@H]2[C@H]3[C@H](O)[C@H](O)CC(=NOCc4ccccc4)[C@@H]3CC[C@H]2C1=O,-0.239,0.441,-0.197,0.31,0.931,-0.195,0.567,-0.641 (inactive),0.0882,-0.3
Cc1ccc(S[C@]2(C(=O)O)CC(=O)N(Cc3ccccc3)[C@@H]2c2ccc(CO)cc2I)cc1,0.481,-0.421,-0.0494,-0.333,-0.143,1.8,1.03,-0.406 (inactive),-0.255,-0.0994
CC(C)=CCCC(C)=CCON=C1[C@H]2CCn3c(=O)n(C)c(=O)n3[C@H]2[C@H](O)[C@@H]2O[C@H]12,-0.315,0.491,-0.156,0.585,0.38,0.763,1.05,-0.713 (inactive),0.412,-0.0673
COC(=O)c1c(CC[C@@H](CO)NC(=O)N[C@H](Cc2ccccc2)Cn2cc(-c3ccccc3N)nn2)oc(C(C)=O)c1C(=O)OC,0.718,0.799,0.241,0.465,0.269,0.939,0.71,-0.52 (inactive),0.914,0.176
COCCCNC(=O)[C@@]1(Sc2ccc(C)cc2)CC(=O)N(Cc2ccccc2)[C@@H]1c1ccc(CO)cc1I,0.438,0.258,0.193,-0.134,-0.895,1.38,-0.118,-0.646 (inactive),0.458,0.0327
COc1ccc([Si](C)(C)[C@@H]2[C@@H](CCO)O[C@]3(C(=O)N(Cc4ccc(NC(C)=O)cc4)c4ccccc43)[C@H]2C)cc1,-0.189,1.05,-0.0049,1.18,1.47,1.66,1.24,-4.04 (inactive),0.17,0.0373
CCCNC(=O)[C@@H]1c2ccccc2C(=O)N(Cc2ccccc2Cl)[C@H]1c1ccc(CO)cc1,0.198,0.274,0.0336,0.633,1.17,0.963,1.21,-1.18 (inactive),0.703,-0.216
CC1CC/C=C\[C@H]2OC34C=CCN(C(C)C)C(=O)[C@H]3N(CCCO)C(=O)[C@@H]4C2C(=O)O1 (stereo not given in full),0.456,1.1,-0.175,0.245,-0.673,1.19,0.866,-0.345 (inactive),-0.5,0.214
C#CCCCON=C1C[C@@H](O)[C@@H](O)[C@@H]2[C@@H]3C(=O)N(CCC(=O)OCC)C(=O)[C@@H]3CC[C@@H]12,1.93,0.597,-0.0505,-0.0007,-0.835,0.107,-0.307,0.665 (inactive),0.63,-0.12
O=C1CCCC2OC12C(O)CCc1ccccc1 (stereo not given),-0.555,0.475,-0.166,0.411,0.455,-0.333,-0.251,0.42 (inactive),-0.0128,-0.226
Cc1ccc(F)cc1S(=O)(=O)N[C@@H]1CCN(Cc2ccc(CC(C)C)cc2)C1,-0.433,0.172,-0.214,-0.613,-0.613,-0.0721,-0.197,-1.06 (inactive),-0.493,-0.249
CO[C@H]1COC(=O)[C@H](C)COC(=O)CC=C[C@@H](C)[C@H](OC)COC(=O)CC=C[C@@H]1C,-0.654,0.682,-0.226,-0.0247,-0.217,-0.481,-0.311,0.847 (inactive),-0.08,0.0854
COc1cccc([C@H]2Oc3ccc(OC)cc3C(=NO[C@H](C)c3cn([C@@H]4COC[C@H]4O)nn3)[C@@H]2O)c1,-0.183,0.044,-0.0867,-0.246,-0.315,0.0671,-0.168,0.253 (inactive),-0.324,-0.305
CCN1C(=O)[C@H]2[C@H]3[C@H](O)[C@H](O)CC(=NOCc4ccccc4)[C@H]3CC[C@H]2C1=O,-0.5,0.391,-0.116,0.611,0.262,-0.0759,-0.0363,0.273 (inactive),0.214,-0.226
COC(=O)[C@@H]1CC[C@H](C)[C@@H](c2ccc(C)cc2)N1C(=O)c1ccc(C=NOC(C)CN2CCCCc3nc(C)c(C)cc32)cc1 (stereo not given in full),0.145,-0.859,-0.0959,0.233,-0.199,0.131,0.312,0.204 (inactive),0.165,0.226
COc1ccc([Si](C)(C)[C@@H]2[C@@H](CC(=O)N3CCC[C@H]3CO)O[C@]3(C(=O)N(Cc4cccc(N5CCC5=O)c4)c4ccccc43)[C@H]2C)cc1,-0.0723,0.461,-0.0715,0.45,0.322,1.51,1.14,-0.548 (inactive),-0.187,0.107
CO[C@H]1COC(=O)[C@@H]2CCCN2C(=O)[C@@H](C)COC(=O)CC=C[C@@H]1C,-0.553,1.69,-0.118,0.624,0.0761,-0.446,0.997,0.36 (inactive),0.107,-0.249
CCc1cc2c(nc1CC)CCN(CCC(C)=NOC(C)CN1CCCc3nc(C)c(C)cc31)C2 (stereo not given),0.271,1.29,0.131,0.16,1.35,0.408,1.17,1.04 (inactive),1.15,1.17
C=CCOC(=O)[C@H]1[C@@H]2C(=O)O[C@@H](c3ccccc3)[C@@H](c3ccccc3)N2[C@@H](c2ccc(OCCOC(=O)[C@H]3C[C@H]4C(=O)N[C@@H](Cc5ccccc5)C(=O)N4[C@H]3c3ccc(O)cc3)cc2)[C@]12C(=O)Nc1ccccc12,-0.298,0.0087,-0.0692,0.349,0.355,0.188,1.29,0.458 (inactive),0.276,-0.109
